# Source: PubChem BioAssay (NCATS)
# “And” between values parts separate entries of the source, which are not always exact repeats. Equal entries are not always repeated. Records with an inconclusive call do not appear. A call without a number means that no potency is given here. A structure can be active in one record and inactive in another. The source made the active and inactive calls. Unless noted, calls come from the whole dose curve; as a rule, active = well fitted curve in the direction sought with a large enough effect; inconclusive = small, poorly fitted or top-dose-only effect, or another doubt; inactive = no such curve, though single readings can be large; an effect the other way counts as inactive or inconclusive. Peptide text beside a SMILES is read from it.
# Assays:
# [1] = molecular target: Cytochrome P450 3A4 (Homo sapiens) (UniProt P08684); test: qHTS Assay for Inhibitors and Substrates of Cytochrome P450 3A4 (AID 884); note: nearly all actives have a fitted effect of over 50% in size; note: potency is the fitted concentration of half-maximal effect
# Sequence of Cytochrome P450 3A4 (Homo sapiens) (P08684 whole entry, looked up): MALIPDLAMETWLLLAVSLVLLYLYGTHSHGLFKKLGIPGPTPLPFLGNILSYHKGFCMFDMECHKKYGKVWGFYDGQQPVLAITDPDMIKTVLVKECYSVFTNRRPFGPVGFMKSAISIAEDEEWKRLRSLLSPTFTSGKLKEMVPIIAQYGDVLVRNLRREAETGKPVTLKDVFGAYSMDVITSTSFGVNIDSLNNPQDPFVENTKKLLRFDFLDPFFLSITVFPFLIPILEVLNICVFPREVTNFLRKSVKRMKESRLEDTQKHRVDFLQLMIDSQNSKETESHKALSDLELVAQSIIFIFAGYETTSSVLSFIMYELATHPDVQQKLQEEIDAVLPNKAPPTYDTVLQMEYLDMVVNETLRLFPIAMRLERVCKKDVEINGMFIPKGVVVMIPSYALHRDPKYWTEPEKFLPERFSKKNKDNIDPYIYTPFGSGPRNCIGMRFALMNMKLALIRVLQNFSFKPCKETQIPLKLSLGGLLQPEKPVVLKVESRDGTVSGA
# Outline: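 20 nM human CYP3A4 with 25 uM Luciferin-PPXE (at KM) in 200 mM KPO4, preincubated 10 min with compound; NADPH regeneration started a 60 min RT reaction. Luciferin detected by luminescence, normalized to 57 uM ketoconazole as full inhibition.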
# [2] = Cellular Toxicity (caspase-3) N2a (AID 665);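 note: compound exposure lasted 16 h at 37 °C before readout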
# Outline: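 Mouse N2a neuroblastoma cells, 1500 per well, treated 16 h at 37 °C in complete medium; caspase-3/7 activity by Caspase-Glo luminescence after 1 h. Normalized to DMSO and 10 uM staurosporine; AC50 from Hill fits.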
# [3] = Cellular Toxicity (caspase-3) NIH 3T3 (AID 666);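 note: caspase signal read after 16 h compound exposure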
# Outline: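 Mouse NIH 3T3 fibroblasts (1000/well) treated 16 h at 37 C; caspase-3/7 activity measured by Caspase-Glo 3/7 luminescence after 20 min. Normalized to DMSO and 100 uM tamoxifen; AC50 from Hill fits.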
# [4] = Cellular Toxicity (caspase-3) Renal Proximal Tubule (AID 667);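 note: cells exposed to compound for 16 hours at 37 °C before detection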
# Outline: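 In qHTS format, rat primary proximal tubule cells seeded at 1000 per well are exposed to compounds for 16 hours at 37 °C. An increase in Caspase-Glo 3/7 luminescence indicates caspase activation.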
# [5] = molecular target: Cytochrome P450 2C9 (Homo sapiens) (UniProt P11712); test: qHTS Assay for Inhibitors and Substrates of Cytochrome P450 2C9 (AID 883); note: nearly all actives have a fitted effect of over 60% in size; note: potency is the fitted concentration of half-maximal effect
# Sequence of Cytochrome P450 2C9 (Homo sapiens) (P11712 whole entry, looked up): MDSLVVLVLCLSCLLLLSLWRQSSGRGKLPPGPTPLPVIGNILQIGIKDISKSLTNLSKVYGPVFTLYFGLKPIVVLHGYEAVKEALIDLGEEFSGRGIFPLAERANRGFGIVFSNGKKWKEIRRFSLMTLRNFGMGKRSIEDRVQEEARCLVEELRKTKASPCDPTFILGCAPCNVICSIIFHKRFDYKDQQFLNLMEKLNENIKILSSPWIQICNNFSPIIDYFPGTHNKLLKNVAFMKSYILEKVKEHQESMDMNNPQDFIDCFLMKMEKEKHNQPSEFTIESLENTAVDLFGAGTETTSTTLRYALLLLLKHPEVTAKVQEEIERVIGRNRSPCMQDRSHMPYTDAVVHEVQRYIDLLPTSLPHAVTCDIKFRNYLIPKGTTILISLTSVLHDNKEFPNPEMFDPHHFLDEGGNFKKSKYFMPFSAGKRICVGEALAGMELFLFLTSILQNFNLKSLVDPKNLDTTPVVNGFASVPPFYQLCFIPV
# Outline: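 CYP2C9 deoxyluciferin hydroxylation, 37C, 60 min with NADPH regeneration; 10nM enzyme, 100uM Luciferin-H (KM). Glo detection reagent stopped reaction; luminescence normalized to sulphaphenazole (57uM) full inhibition.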
# [6] = molecular target: Cytochrome P450 3A4 (Homo sapiens) (UniProt P08684); test: qHTS Assay for Activators of Cytochrome P450 3A4 (AID 885); note: nearly all actives have a fitted effect of over 65% in size
# Outline: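 Human CYP3A4 (20 nM) with Luciferin-PPXE at 25 uM (its KM) in 200 mM KPO4; 10 min compound preincubation, then NADPH regeneration and 60 min reaction at RT. Luciferin read by luminescence; normalized to 57 uM ketoconazole full inhibition.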
# [7] = qHTS Assay for Identification of Small Molecule Agonists for Thrombopoietin (TPO) Signaling Pathway (AID 917); note: potency is the fitted concentration of half-maximal effect
# Outline: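 We measured Glycoprotein IIb promoter–luciferase output in IL-3-starved Ba/F3 murine cells expressing the human TPO receptor after 24 hrs at 37 C with compounds and 26 pM TPO.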
# [8] = molecular target: Cytochrome P450 2D6 (Homo sapiens) (UniProt P10635); test: qHTS Assay for Inhibitors and Substrates of Cytochrome P450 2D6 (AID 891); note: nearly all actives have a fitted effect of over 60% in size; note: potency is the fitted concentration of half-maximal effect
# Sequence of Cytochrome P450 2D6 (Homo sapiens) (P10635 whole entry, looked up): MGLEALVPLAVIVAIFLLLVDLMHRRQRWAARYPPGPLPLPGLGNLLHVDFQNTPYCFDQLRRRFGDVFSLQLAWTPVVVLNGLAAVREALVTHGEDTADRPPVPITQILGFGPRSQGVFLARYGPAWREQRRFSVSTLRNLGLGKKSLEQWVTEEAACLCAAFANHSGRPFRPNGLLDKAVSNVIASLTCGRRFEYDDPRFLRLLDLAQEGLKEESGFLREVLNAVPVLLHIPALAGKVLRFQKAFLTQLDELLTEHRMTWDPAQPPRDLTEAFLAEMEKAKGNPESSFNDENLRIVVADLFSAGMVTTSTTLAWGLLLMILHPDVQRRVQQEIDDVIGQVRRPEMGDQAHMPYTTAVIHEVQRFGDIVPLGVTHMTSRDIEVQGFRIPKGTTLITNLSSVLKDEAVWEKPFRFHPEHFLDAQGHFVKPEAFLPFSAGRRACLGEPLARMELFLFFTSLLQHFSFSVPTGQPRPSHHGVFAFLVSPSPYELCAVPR
# Outline: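 Human CYP2D6 (5 nM) with 30 uM Luciferin-ME EGE (at Km) in 100 mM KPO4, compound preincubated 10 min, then NADPH regeneration system for 60 min at room temperature. Luciferin read by luminescence; normalized to 1.43 uM quinidine.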
# [9] = qHTS Assay for Identification of Small Molecule Antagonists for NFkB Signaling Pathway (AID 895; active = well fitted inhibition curve with a large enough effect in the signal ratio, with a control signal flat, not every such curve was filed as active; the % refers to the signal ratio; note: potency is the fitted concentration of half-maximal effect)
# Outline: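 NFkB-bla ME-180 cervical carcinoma cells with beta-lactamase reporter under NFkB response element; compounds added, then TNF alpha at 10 pM final (EC50), 5 h at 37 C. LiveBLAzer substrate 2 h, room temperature; emission 460/530 nm at 405 nm excitation.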
# [10] = qHTS Assay for Identification of Small Molecule Agonists for Hypoxia Response Element Signaling Pathway (AID 914; active = well fitted activation curve with a large enough effect in the signal ratio, with a control signal flat, not every such curve was filed as active; the % refers to the signal ratio); settings: ME-180 (cervical carcinoma) HRE-bla reporter, beta-lactamase ratio, CoCl2, 17 h; stronger effect = higher value
# Outline: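 A beta-lactamase reporter under hypoxia response element control in ME-180 cells served as the system. Compound titrations plus EC50 CoCl2 ran 17 h at 37 degrees Celsius; AC50 values were fitted from %Activity.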
compound,measurement,setting,value
O=C(O)c1cc(=O)c2c(OCC(O)COc3cccc4oc(C(=O)O)cc(=O)c34)cccc2o1,Potency,[1],inactive
O=c1oc2cc(O)ccc2s1,Potency,[1],inactive
CN(C)c1ccc2nc3ccc(=[N+](C)C)cc-3sc2c1,outcome,[2],inactive
same,outcome,[3],inactive
same,outcome,[4],inactive
Cc1cccc(C#Cc2ccccc2)n1,Potency,[5],inactive and 10 µM (active)
same,outcome,[6],inactive
same,Potency,[7],1 µM (active)
Cc1nc2n(c(=O)c1CCN1CCC(c3noc4cc(F)ccc34)CC1)CCCC2,outcome,[5],inactive
same,Potency,[8],7.94 µM (active)
same,Potency,[9],inactive
same,Potency,[7],inactive
O=C(CCc1ccc(O)cc1)c1c(O)cc(O)cc1O,Potency,[5],2.51 µM (active)
same,Potency,[1],2 µM (active) and 15.8 µM (active)
same,outcome,[6],inactive
same,Potency,[7],inactive
Cc1cc(=O)oc2cc(O)ccc12,Potency,[5],inactive
Cc1cc(O)c2c(c1)C(=O)c1cc(O)cc(O)c1C2=O,outcome,[2],inactive
same,outcome,[4],inactive
same,Potency,[5],3.98 µM (active)
same,Potency,[8],31.6 µM (active)
COC(=O)[C@H](Cc1ccccc1)NC(=O)[C@@H](N)CC(=O)O (H-Asp-Phe-OMe),outcome,[2],inactive
same,outcome,[3],inactive
same,outcome,[4],inactive
same,Potency,[1],inactive
O=c1c(O)c(-c2ccc(O)cc2O)oc2cc(O)cc(O)c12,Potency,[5],10 µM (active)
same,Potency,[8],inactive
NS(=O)(=O)c1cc(C(=O)O)c(NCc2ccco2)cc1Cl,outcome,[2],inactive
same,outcome,[3],inactive
same,outcome,[4],inactive
same,activation,[10],-15.7% (inactive)
O=C1c2ccccc2-c2n[nH]c3cccc1c23,Potency,[5],inactive
same,Potency,[1],3.98 µM (active)
same,outcome,[6],inactive
same,Potency,[8],inactive and 398 nM (active)
CC(=O)Nc1ccc(O)cc1,outcome,[2],inactive
same,outcome,[3],inactive
same,outcome,[4],inactive
same,outcome,[5],inactive
same,outcome,[8],inactive
Cc1cc2c(s1)Nc1ccccc1N=C2N1CCN(C)CC1,Potency,[1],inactive
CC1(C)C(=O)N(CCN2CCC(C(=O)c3ccc(F)cc3)CC2)c2ccccc21,Potency,[5],inactive
same,outcome,[6],inactive
same,Potency,[8],1.26 µM (active)
Cc1ncc([N+](=O)[O-])n1CC(C)O (stereo not given),Potency,[1],inactive
CCN(CC)C(=S)SSC(=S)N(CC)CC,Potency,[5],2.51 µM (active) and 398 nM (active)
same,outcome,[6],inactive
same,Potency,[9],7.08 µM (active)
Nc1ccc(S(N)(=O)=O)cc1,outcome,[2],inactive
same,outcome,[3],inactive
same,outcome,[4],inactive
CS(=O)(=O)OCCCCOS(C)(=O)=O,outcome,[2],inactive
same,outcome,[3],inactive
same,outcome,[4],inactive
same,Potency,[1],inactive
Cc1ccc(C)c(OCCCC(C)(C)C(=O)O)c1,outcome,[2],inactive
same,outcome,[3],inactive
same,outcome,[4],inactive
same,Potency,[5],6.31 µM (active)
same,Potency,[1],inactive
CCc1nc(N)nc(N)c1-c1ccc(Cl)cc1,outcome,[2],inactive
same,outcome,[3],inactive
same,outcome,[4],inactive
same,outcome,[5],inactive
Oc1ccc(-c2nc(-c3ccc(F)cc3)c(-c3ccncc3)[nH]2)cc1,Potency,[5],7.94 µM (active)
same,Potency,[8],12.6 µM (active) and 5.01 µM (active)
c1ccc2[nH]c(-c3cscn3)nc2c1,outcome,[2],inactive
same,outcome,[4],inactive
same,activation,[10],-2.82% (inactive)
CC1Cc2ccccc2N1NC(=O)c1ccc(Cl)c(S(N)(=O)=O)c1 (stereo not given),Potency,[1],inactive
COc1c2occc2cc2ccc(=O)oc12,outcome,[2],inactive
same,outcome,[3],inactive
same,outcome,[4],inactive
CCCCC(CC)COC(=O)C(C#N)=C(c1ccccc1)c1ccccc1 (stereo not given),outcome,[2],inactive
same,outcome,[3],inactive
same,outcome,[4],inactive
same,Potency,[1],inactive
CCOC(=O)C1=C(O)C(=O)N(Cc2ccccc2)C1,Potency,[5],3.98 µM (active)
same,outcome,[6],inactive
Nc1nc(Cl)nc2c1ncn2[C@H]1C[C@H](O)[C@@H](CO)O1,Potency,[1],inactive
C[C@H](Cc1ccc(O)c(O)c1)[C@@H](C)Cc1ccc(O)c(O)c1,Potency,[5],1.58 µM (active)
same,Potency,[1],inactive
same,Potency,[8],25.1 µM (active)
same,Potency,[9],7.94 µM (active)
CCCc1cc(=O)[nH]c(=S)[nH]1,outcome,[2],inactive
same,outcome,[3],inactive
same,outcome,[4],inactive
same,Potency,[1],inactive
O=C(NCCO[N+](=O)[O-])c1cccnc1,Potency,[5],2 µM (active)
CN1C(C(=O)Nc2ccccn2)=C(O)c2sccc2S1(=O)=O,activation,[10],-9.7% (inactive)
